From PubChem BioAssay come the findings set out here.

Test [1] concerns Human papillomavirus type 1a protein E7 (residues 44-93). Briefly: small molecules binding HPV E7 44-93 – biochemical, small-molecule microarray, residues 44-93, 635 nm fluorescence, primary screen (AID 1108).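 Also: E7 fragment applied at 1 µg/mL in TBST for 1 h at 4 C; score combines spot fluorescence with its signal to noise ratio.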 The note with it: fluorescence 635 nm, higher = more signal.
Test [2] can be described thus: hepatitis C replication reporter changes, two-sided – Huh7 cells, luciferase reporter, HCV replication inhibitor project, primary screen (AID 1109).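 Also: huh7 hepatoma cells harbouring a luciferase neomycin HCV replicon reporter; luciferase luminescence as measure of HCV replicon replication; test concentration not given here.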 To be noted: Huh7 HCV replicon luciferase reporter, 48 h; higher = more signal.
The target of test [3] is Left-right determination factor 2 (Homo sapiens) (UniProt O00292). Kind of test: small molecules binding LEFTY2 protein – biochemical, small-molecule microarray, 635 nm fluorescence scan, primary screen (AID 1110). To be noted: higher = more signal.
For test [4], the target named is Calmodulin-1 (Homo sapiens) (UniProt P0DP23). Kind of test: small molecules binding calmodulin-1 with EGTA – biochemical, small-molecule microarray, Cy5-labelled CALM1, profiling panel (AID 1111).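 Also: labelled calmodulin applied in Tris saline Tween buffer holding calcium plus EGTA and DTT.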 To be noted: Cy5-CALM1 binding fluorescence, higher = more signal.
For test [5] the target is unchanged. Briefly: small molecules binding Ca-loaded calmodulin-1 – biochemical, small-molecule microarray, Cy5-labelled CALM1, plus calcium, artefact control for SMM control-protein annotation, profiling panel (AID 1112).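 Also: score merges spot fluorescence with signal to noise from triplicate slides.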 The note with it: Cy5-CALM1 binding fluorescence, higher = more signal.
Test [6] in a line: probe aWnt5a binding to arrayed compounds – biochemical, biotinylated probe, 635/667 nm fluorescence, primary screen (AID 1113).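 Also: score merges 667 nm fluorescence intensity with signal-to-noise per printed feature.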 The note with it: small-molecule microarray, higher = more signal.
The nature of test [7]: probe aShh binding to arrayed compounds – biochemical, biotinylated probe, 635/667 nm fluorescence, primary screen (AID 1114).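 Also: probe is biotin-labelled aShh protein from a stem cell growth factor screen; measures binding of labelled protein to compounds printed on the slide; score merges feature fluorescence at 667 nm with signal-to-noise.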 To be noted: small-molecule microarray, higher = more signal.
Test [8] is described as follows: probe aNog binding to arrayed compounds – biochemical, biotinylated probe, 635/667 nm fluorescence, primary screen (AID 1115).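 Also: probe is biotinylated aNog protein used at 0.15 µg/mL for 1 h at 4 C; z-score combines 667 nm fluorescence of each spot with its signal to noise.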 The note with it: small-molecule microarray, higher = more signal.
For test [9], the target named is Torsin-1A-interacting protein 1 (Homo sapiens) (UniProt Q5JTV8). Briefly: compound microarray binding of lysate hLAP1 – cell lysate, small-molecule microarray, COS7 lysate, 635/667 nm fluorescence, primary screen (AID 1116). To be noted: 635 nm fluorescence, higher = more signal.
Test [10] addresses Alpha-bungarotoxin (Bungarus multicinctus) (UniProt P60615). Kind of test: compounds binding labelled alpha-BTX control protein – biochemical, small-molecule microarray, Alexa647 label, 635/667 nm fluorescence, artefact control for SMM control protein annotation, profiling panel (AID 1117). To be noted: alpha-BTX-A647 binding fluorescence, higher = more signal.

Sequence of Torsin-1A-interacting protein 1 (Homo sapiens) (Q5JTV8 whole entry, looked up): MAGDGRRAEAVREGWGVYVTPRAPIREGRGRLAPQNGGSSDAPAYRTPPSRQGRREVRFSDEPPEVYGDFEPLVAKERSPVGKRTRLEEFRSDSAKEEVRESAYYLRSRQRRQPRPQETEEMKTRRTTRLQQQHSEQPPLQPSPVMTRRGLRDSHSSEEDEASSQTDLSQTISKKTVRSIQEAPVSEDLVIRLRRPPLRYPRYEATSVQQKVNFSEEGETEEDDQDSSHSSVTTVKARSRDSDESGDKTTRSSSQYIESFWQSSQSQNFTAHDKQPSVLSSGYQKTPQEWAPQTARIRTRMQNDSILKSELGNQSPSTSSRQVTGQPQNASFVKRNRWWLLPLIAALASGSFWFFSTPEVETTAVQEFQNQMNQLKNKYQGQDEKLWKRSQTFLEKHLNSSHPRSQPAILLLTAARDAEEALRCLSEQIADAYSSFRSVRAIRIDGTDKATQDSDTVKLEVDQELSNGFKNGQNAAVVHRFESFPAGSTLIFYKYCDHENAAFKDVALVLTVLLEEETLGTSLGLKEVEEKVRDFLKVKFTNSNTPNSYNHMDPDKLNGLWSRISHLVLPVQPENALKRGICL
Sequence of Left-right determination factor 2 (Homo sapiens) (O00292 whole entry, looked up): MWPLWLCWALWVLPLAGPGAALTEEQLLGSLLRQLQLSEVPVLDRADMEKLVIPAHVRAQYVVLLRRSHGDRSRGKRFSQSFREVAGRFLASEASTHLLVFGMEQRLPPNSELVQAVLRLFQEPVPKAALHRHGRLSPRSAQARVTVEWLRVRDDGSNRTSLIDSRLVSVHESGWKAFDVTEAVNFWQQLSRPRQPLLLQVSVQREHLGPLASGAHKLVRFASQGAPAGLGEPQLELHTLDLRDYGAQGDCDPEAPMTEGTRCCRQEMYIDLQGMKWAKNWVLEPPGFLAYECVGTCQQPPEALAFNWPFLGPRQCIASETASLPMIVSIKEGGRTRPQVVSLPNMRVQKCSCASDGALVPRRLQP
Sequence of Alpha-bungarotoxin (Bungarus multicinctus) (P60615 whole entry, looked up): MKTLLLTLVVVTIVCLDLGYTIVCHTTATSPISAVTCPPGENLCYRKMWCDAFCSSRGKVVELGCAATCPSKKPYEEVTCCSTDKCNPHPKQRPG

Turning to `CCOC(=O)C[C@H]1[C@H](OC(=O)c2ccccc2-c2ccccc2)[C@@H](NC(=O)CC(C)C)c2cc(OCCCO)ccc2N1C(=O)c1ccccc1`, the composite z-score was 0.0819 in [1]; 0.466 in test [3]; -0.0923 in test [4]; -0.497 in test [5]; -0.124 in [6]; -0.289 in test [7]. In addition, the composite z-score is -0.189 in test [8], 0.222 in [9] and 0.23 in test [10]. For the same compound, in [2], the z-score is -0.783.
On to `CC1CC/C=C\[C@H]2OC34C=CCN(C(C)C)C(=O)[C@H]3N(C(C)CO)C(=O)[C@@H]4C2C(=O)O1` (stereo not given in full), for which the composite z-score in [1] was -0.607; in [3], -0.334; in test [4] it was -0.174; in test [5], -0.824; in [6], -0.128; in test [7], -0.304. Besides, the composite z-score in [8] was -0.0381; in test [9] it was 0.0726; in [10], -0.215. Also, in [2], the z-score was -1.43.
As for `[N-]=[N+]=NCc1ccccc1[C@H]1OC(c2ccc(OCCCO)cc2)=N[C@@]1(Cc1ccccc1N=[N+]=[N-])C(=O)O`, the composite z-score was 1.41 in test [1]; -0.0361 in test [3]; 1.82 in test [4]; 0.83 in [5]; -0.0161 in test [6]; 0.385 in test [7]. Further, the composite z-score in test [8] came to 0.19; in [9], 0.765; in test [10], 1.98. This compound displayed a z-score in [2] of -0.304.
Consider `CCOC(=O)C[C@H]1[C@H](OC(=O)Cc2ccc3c(c2)OCO3)[C@@H](NC(=O)CC(C)C)c2cc(OCCCO)ccc2N1C(=O)c1ccc2ccccc2n1`, for which the composite z-score is 1 in [1]; 0.305 in [3]; 0.42 in test [4]; -0.717 in [5]; -0.0405 in test [6]; -0.221 in [7]. Moreover, the composite z-score was -0.0208 in [8], 0.633 in test [9] and 0.185 in test [10]. In test [2], this compound returned a z-score of -0.699.
For the compound `CN(C)CCCCCCNC(=O)[C@@H]1C[C@@H]2C(=O)N[C@@H](CCCC[N+](C)(C)C)C(=O)N2[C@@H]1c1cccc(OCCO)c1`, the composite z-score in test [1] is -0.0272; in test [3], -1.28; in test [4], -0.207; in test [5], -0.327; in [6], -0.0981; in [7] it was -0.295. Moreover, the composite z-score in [8] was -0.444; in test [9], 2.09; in [10], 0.217. Also, the z-score in test [2] came to 3.7.
For `CC(C)(C)OC(=O)CC[C@]1(C(N)=O)N=C(c2ccc(OCCCO)cc2)O[C@H]1c1ccccc1N=[N+]=[N-]`, the composite z-score in [1] is 0.97; in test [3], -0.143; in test [4], 1.53; in [5], 1.1; in test [6], 0.0371; in test [7], 0.232. The composite z-score in [8] amounted to 0.886; in test [9], 0.791; in test [10] it was 1.43. In [2], this compound gave a z-score of 0.697.
For the compound `COc1ccc(-c2cc3c(c(CCc4ccccc4)n2)[Si](C(C)C)(C(C)C)O[C@H]3c2ccccc2)cn1`, the composite z-score in test [1] was -0.38; in test [3] it was 0.0069; in test [4], -0.0526; in [5], -0.517; in test [6] it was -0.12; in [7], -0.0192. Besides, the composite z-score in [8] was -0.158; in test [9] it was -0.309; in test [10] it was 0.31. In addition, in [2], the z-score was -1.8.
As for `CC(C)(C)OC(=O)CC[C@]1(C(=O)N2CCOCC2)COC(c2ccc(OCCCO)cc2)=N1`, the composite z-score was 1.3 in [1]; -0.325 in test [3]; 0.922 in test [4]; 1.03 in test [5]; -0.124 in [6]; 0.184 in test [7]. For the same compound, the results for the composite z-score in test [8], in [9] and in test [10] were -0.283, 1.13 and -0.31, respectively. The compound also returned a z-score in test [2] of 0.266.
Consider `Cc1ccc(N2C(=O)c3ccccc3[C@@H](C(=O)NCCN3CCOCC3)[C@@H]2c2ccc(CO)cc2)nc1`, for which the composite z-score in test [1] is 0.113; in test [3], -1.29; in [4], -0.287; in [5], 0.609; in test [6] it was -0.1; in test [7], -0.214. For the same compound, the composite z-score is -0.434 in [8], -1.3 in test [9] and -0.843 in test [10]. In [2], this compound showed a z-score of 0.193.
With `O=C1C2C=CC(C(O)C3CCCCC3)N(Nc3ccccc3F)C2C(=O)N1c1ccccc1` (stereo not given), the composite z-score in test [1] is 1.45; in test [3] it was 0.135; in test [4] it was 2.06; in [5], 1; in test [6] it was 0.0993; in [7] it was -0.0054. The composite z-score in test [8] was -0.0116; in test [9] it was 1.27; in test [10], 2.4. In addition, in [2], the z-score was -1.49.
Consider `[N-]=[N+]=Nc1ccccc1C[C@]1(C(=O)N2CCCCC2)N=C(c2ccc(OCCCO)cc2)O[C@H]1c1ccccc1`, for which the composite z-score in [1] is -0.0987; in test [3] it was 0.0344; in test [4] it was 1.8; in [5] it was 0.727; in test [6], 0.0101; in test [7], 0.202. Also, the composite z-score in test [8] is -0.544; in test [9] it was 0.824; in test [10], 1.93. This compound showed a z-score in [2] of -2.42.
As to `O=C1NC(=O)C2C1C=CC(C(O)C1CCCCC1)N2Nc1ccccn1` (stereo not given), the composite z-score was 0.657 in [1]; 0.372 in test [3]; 0.5 in [4]; 0.469 in [5]; -0.0478 in test [6]; 0.321 in [7]. Also, the figures for the composite z-score in test [8], in [9] and in [10] were 0.69, -0.26 and 0.353, respectively. The compound also gave a z-score in test [2] of -0.442.
In the case of `[N-]=[N+]=NCc1ccccc1C[C@]1(C(=O)N2CCCCC2)COC(c2ccc(OCCCO)cc2)=N1`, the composite z-score is 0.288 in test [1]; 0.227 in test [3]; 0.103 in [4]; -0.171 in test [5]; -0.255 in test [6]; 0.262 in test [7]. For the same compound, the composite z-score is -0.694 in test [8], 2.29 in [9] and 0.49 in test [10]. This compound also registered a z-score in test [2] of -2.57.
Consider `CC(C)C[C@@H]1NC(=O)[C@@H]2C[C@H](C(=O)NCCCCCCNC(=O)CS)[C@H](c3ccc(O)cc3)N2C1=O`, for which the composite z-score in [1] is 1.48; in test [3] it was 0.734; in test [4], 1.06; in test [5] it was 0.152; in test [6] it was -0.0495; in [7] it was -0.0211. The values for the composite z-score in test [8], in test [9] and in test [10] were 0.693, 0.469 and 1.76, respectively. The compound further showed a z-score in test [2] of 0.388.
With `O=C1O[C@H](c2ccccc2)[C@H](c2ccccc2)N2[C@H]1[C@@H](C(=O)Nc1nc3ccccc3s1)[C@]1(C(=O)Nc3ccccc31)[C@H]2c1ccccc1OCCO`, the composite z-score in test [1] was 1.39; in [3] it was 0.364; in [4] it was 2.01; in [5], 0.736; in [6], -0.0405; in test [7], -0.0289. Also, the composite z-score is -0.501 in test [8], 2.27 in [9] and 1.69 in [10]. Further, the z-score in test [2] is -2.72.
For `C=C(COC)/C(=C/C[C@@H](OC(=O)c1ccncc1)c1ccccc1OCCO)c1cnc2ccccc2c1`, the composite z-score is 1.24 in test [1]; 1.14 in [3]; 0.528 in [4]; -0.469 in test [5]; 0.067 in test [6]; 0.111 in [7]. Besides, the figures for the composite z-score in test [8], in test [9] and in test [10] were 0.361, 1.47 and 2.96, respectively. The z-score in test [2] is -2.8.
For `NCCCCCCNC(=O)[C@@H]1C[C@@H]2C(=O)NCC(=O)N2[C@@H]1c1cccc(OCCO)c1`, the composite z-score in [1] is 1.3; in test [3] it was 1.09; in test [4] it was -0.115; in [5], 0.293; in test [6], 0.14; in [7] it was 0.0639. Also, the composite z-score is -0.077 in test [8], 0.95 in test [9] and 0.872 in test [10]. The z-score in [2] is -0.453.
